The values below come from PubChem BioAssay (Tox21).

A short description of experiment [1]: Nuclear factor erythroid 2-related factor 2/antioxidant responsive element (Nrf2/ARE) small molecule agonists: qHTS cell viability counter screen in human keratinocytes (AID 1919968; active = well fitted curve in the direction sought with a large enough effect in the repeat runs; an effect the other way counts as inactive or inconclusive; also: nearly all actives have a fitted effect of over 55% in size; also: potency is read from the fitted curve at half-maximal effect). An outline of the steps:
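CellTiter-Fluor fluorescence, read 1 h after reagent, gave viability in the same wells as the ARE-luciferase assay. KeratinoSens cells (1,500/well) had 23 h compound exposure at 37 C/5% CO2 following 5 h plating.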
A general note: qHTS replaces the single test concentration by a dilution series.

The nature of experiment [2]: Nuclear factor erythroid 2-related factor 2/antioxidant responsive element (Nrf2/ARE) small molecule agonists: luciferase reporter gene qHTS assay in human keratinocytes (AID 1919969). Also: nearly all actives have a fitted effect of over 35% in size. In general terms: Reporter assays use an easily measured gene product as a stand-in for the process of interest.
In experiment [3] the target is Gonadotropin-releasing hormone receptor (Homo sapiens) (UniProt P30968). As to the kind of experiment: Human gonadotropin-releasing hormone receptor (GnRHR) small molecule agonists, calcium flux assay in GnRHR-HEK293 cells (AID 1920063). Also: nearly all actives have a fitted effect of over 35% in size. In a few lines: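 Agonist mode: compounds at 15 concentrations, in triplicate, went onto calcium dye-loaded GnRHR-HEK293 cells. Intracellular calcium was then followed as 480/540 nm fluorescence at 1 s intervals over 3 min.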

In experiment [4] the target is KiSS-1 receptor (Homo sapiens) (UniProt Q969F8). Nature of the experiment: Human kisspeptin (KISS1R) small molecule agonists, calcium flux assay in KISS1R-HEK293 cells (AID 1920064; active = well fitted curve in the direction sought with a large enough effect in the repeat runs; an effect the other way counts as inactive or inconclusive). An outline of the steps: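 Agonist mode: intracellular calcium rise tracked at 1 s intervals over 3 min (480/540 nm) immediately after compound addition to dye-loaded KISS1R-HEK293 stable cells. Each compound tested at 15 concentrations in triplicate.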
A general note: Calcium assays in cells follow changes in intracellular calcium, usually with a dye or a luminescent sensor.

Experiment [5] can be described thus: G protein-coupled receptor (GPCR) small molecule agonists, calcium flux assay: HEK293 wild type cell line counter screen (AID 1920065). An outline of the steps: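 Calcium flux counter screen: compound added in agonist mode at 15 concentrations in triplicate to dye-loaded parental HEK293 cells. Fluorescence (480/540) read kinetically for 3 min; ATP served as positive control.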

The nature of experiment [6]: p53 small molecule agonists, cell-based qHTS assay with human liver microsomes: qHTS cell viability counter screen (AID 1963579). Also: nearly all actives have a fitted effect of over 45% in size. In a few lines: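 p53RE-bla cells (4,000/well) were pre-incubated 5 h at 37 C, then given compounds in DMSO plus human liver microsomes (0.5 mg/mL final) and NADPH (0.5 mg/mL final) for 16 h at 37 C. Viability was read by CellTiter-Glo luminescence.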

The nature of experiment [7]: p53 small molecule agonists, cell-based qHTS assay: qHTS cell viability counter screen (AID 1963581). Also: nearly all actives have a fitted effect of over 45% in size. An outline of the steps: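 Counter screen read by CellTiter-Glo luminescence (ATP content, 30 min at room temperature), run in the same wells as the beta-lactamase reporter read. HCT-116 p53RE-bla cells saw compounds for 16 h at 37 C.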
A short description of experiment [8]: p53 small molecule agonists, cell-based qHTS assay (AID 1963582; active = well fitted activation curve with a large enough effect in the signal ratio in the repeat runs, not every such curve was filed as active; the % refers to the signal ratio). In a few lines:
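Read-out is beta-lactamase FRET fluorescence after 2 h at room temperature with LiveBLAzer B/G substrate. p53 response element-bla cells were treated 16 h at 37 C with compounds in DMSO, added 5 h after seeding.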

The target of experiment [9] is 5-hydroxytryptamine receptor 2A (Homo sapiens) (UniProt P28223). Nature of the experiment: 5-hydroxytryptamine receptor 2A (HTR2A) small molecule antagonists, cell-based qHTS assay (AID 1963586). Also: nearly all actives have a fitted effect of over 45% in size. In a few lines:
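CHO cells stably expressing human HTR2A were plated for 18 h at 37 C, then loaded with calcium dye for 1 h. Compounds were preincubated 5 min at room temperature before DOI (4 nM solution) was added. Kinetic fluorescence was read for 3 min.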

Experiment [10] concerns the target Muscarinic acetylcholine receptor M1 (Homo sapiens) (UniProt P11229). As to the kind of experiment: Cholinergic receptor muscarinic 1 (CHRM1) small molecule antagonists, cell-based qHTS assay (AID 1963588). Also: nearly all actives have a fitted effect of over 40% in size. Also: potency is read from the fitted curve at half-maximal effect. An outline of the steps: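 Compounds were tested at 15 concentrations in three independent runs. Dye-loaded CHRM1-CHO cells were exposed 5 min at room temperature before stimulation by acetylcholine added at 50nM. Intracellular calcium was read kinetically on FDSS for 3 min.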

The target is the same in experiment [11]. As to the kind of experiment: Cholinergic receptor muscarinic 1 (CHRM1) small molecule agonists, cell-based qHTS assay (AID 1963589). Also: nearly all actives have a fitted effect of over 35% in size. An outline of the steps:
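Agonist-mode calcium-flux screen: compounds at 15 concentrations, three independent runs, were pin-transferred onto dye-loaded human CHRM1-CHO cells. Fluorescence was then recorded kinetically every second over minutes.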

Experiment [12] can be described thus: cAMP Responsive Elements (CRE) small molecule agonists, cell-based qHTS assay (AID 1963590). An outline of the steps: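 Agonist mode: compound added to CRE-bla HEK 293T cells (2,000/well, 18 h after plating) for 3 h at 37 C/5% CO2. Reporter activity detected via FRET beta-lactamase substrate, 2 h room-temperature loading.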
Experiment [13] is described as follows: cAMP Responsive Elements (CRE) small molecule antagonists, cell-based qHTS assay (AID 1963591; active = well fitted inhibition curve with a large enough effect in the signal ratio in the repeat runs, not every such curve was filed as active; the % refers to the signal ratio). An outline of the steps: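 Antagonist mode: compounds are added alongside the adenylyl cyclase activator NKH477 (0.25 uM final) to CRE-bla HEK293T cells for 3 h. LiveBLAzer FRET substrate, 2 h at room temperature, reports bla expression.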
The target in experiment [14] is Beta-2 adrenergic receptor (Homo sapiens) (UniProt P07550). As to the kind of experiment: Adrenergic beta2 receptor (ADRB2) small molecule antagonists, cell-based qHTS assay (AID 1963592). Also: series mostly up to about 92 µM; nearly all actives have a fitted effect of over 50% in size. In a few lines: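 Assay format: CHO-ADRB2 cells, 18-20hr seeding at 37C/5% CO2, then compound plus 1nM isoproterenol agonist mix for 0.5hr RT. Homogeneous time-resolved fluorescence cAMP detection after 1hr, expressed as 665/615 nm ratio.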

For experiment [15] the target is unchanged. Nature of the experiment: Adrenergic beta2 receptor (ADRB2) small molecule agonists, cell-based qHTS assay (AID 1963593).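 Also: CHO cells stably overexpressing human ADRB2.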 In a few lines:
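CHO cells stably over-expressing ADRB2 were plated overnight at 37C, then dosed with compounds plus a stimulation mix containing 100uM IBMX and 25uM Ro-20-1724 for 0.5hr at room temperature. cAMP was measured by HTRF competition, 1hr.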

For experiment [16], the target named is D(2) dopamine receptor (Homo sapiens) (UniProt P14416). Nature of the experiment: Dopamine D2 receptor (DRD2) small molecule agonists, cell-based qHTS assay (AID 1963594). Also: nearly all actives have a fitted effect of over 35% in size. An outline of the steps: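 cAMP accumulation in DRD2-HEK293 cells measured by HTRF after 1 h detection; compounds added 10 min before NKH477 (200nM […]) forskolin-analogue stimulation, 30 min at room temperature, with Ro20-1724 present at 0.1 mM final.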

The target is the same in experiment [17]. Nature of the experiment: Dopamine D2 receptor (DRD2) small molecule antagonists, cell-based qHTS assay (AID 1963595; active = well fitted inhibition curve with a large enough effect in the signal ratio in the repeat runs, with a control signal flat; the % refers to the signal ratio). In a few lines:
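DRD2-HEK293; 0.1 mM Ro20-1724; cpd 10 min RT; NKH477 200 nM + quinpirole 12 nM, 30 min RT; HTRF cAMP (cAMP-d2/anti-cAMP cryptate), 665/620 nm ratio after 1 h.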

Experiment [18] can be described thus: p53 small molecule agonists, cell-based qHTS assay with rat liver microsomes: qHTS cell viability counter screen (AID 1963580). Also: nearly all actives have a fitted effect of over 45% in size. In a few lines: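 Rat liver microsome (0.5 mg/mL final) and NADPH (0.5 mg/mL final) co-incubation with compounds for 16 h at 37 C on HCT-116 p53RE-bla cells; cytotoxicity taken from intracellular ATP luminescence.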
The target in experiment [19] is 5-hydroxytryptamine receptor 2A (Homo sapiens) (UniProt P28223). As to the kind of experiment: 5-hydroxytryptamine receptor 2A (HTR2A) small molecule agonists, cell-based qHTS assay (AID 1963587). Also: nearly all actives have a fitted effect of over 30% in size. In a few lines: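 Kinetic calcium-flux fluorescence (2 min, 1 sec intervals) after compound addition in agonist mode. HTR2A-CHO cells were cultured 18 h, then dye-loaded 1 h at 37 C.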

“And” between values parts separate entries of the source, which are not always exact repeats. Identical values can stand only once. Results filed as inconclusive are left out. Where a structure was tested more than once in an assay, its records may differ in their call. The source made the active and inactive calls. Unless noted, calls follow the shape of the full dose curve.

Chain of KiSS-1 receptor (Homo sapiens) (Q969F8 whole entry, looked up): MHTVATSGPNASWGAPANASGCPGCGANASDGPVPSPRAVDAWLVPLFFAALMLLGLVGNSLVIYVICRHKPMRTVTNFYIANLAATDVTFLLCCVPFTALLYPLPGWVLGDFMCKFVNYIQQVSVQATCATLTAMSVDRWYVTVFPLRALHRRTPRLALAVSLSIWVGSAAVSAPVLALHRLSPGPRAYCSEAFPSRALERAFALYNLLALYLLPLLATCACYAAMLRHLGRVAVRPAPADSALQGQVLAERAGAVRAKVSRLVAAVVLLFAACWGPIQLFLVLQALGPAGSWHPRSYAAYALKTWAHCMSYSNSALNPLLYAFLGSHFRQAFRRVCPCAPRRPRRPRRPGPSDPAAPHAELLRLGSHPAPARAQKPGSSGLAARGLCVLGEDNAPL
Chain of Muscarinic acetylcholine receptor M1 (Homo sapiens) (P11229 whole entry, looked up): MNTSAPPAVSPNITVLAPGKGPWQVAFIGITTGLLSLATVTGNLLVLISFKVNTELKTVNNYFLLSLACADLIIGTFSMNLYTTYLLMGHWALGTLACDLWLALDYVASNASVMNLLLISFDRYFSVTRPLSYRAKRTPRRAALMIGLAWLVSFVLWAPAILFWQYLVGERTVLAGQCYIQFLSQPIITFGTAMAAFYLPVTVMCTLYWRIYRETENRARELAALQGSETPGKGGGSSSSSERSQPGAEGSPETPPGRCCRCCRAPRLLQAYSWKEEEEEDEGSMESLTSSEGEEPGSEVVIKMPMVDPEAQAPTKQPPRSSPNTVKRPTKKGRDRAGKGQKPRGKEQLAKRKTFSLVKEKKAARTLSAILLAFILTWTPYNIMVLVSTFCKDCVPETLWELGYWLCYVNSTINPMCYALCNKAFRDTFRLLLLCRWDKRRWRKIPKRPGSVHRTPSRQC
Chain of Gonadotropin-releasing hormone receptor (Homo sapiens) (P30968 whole entry, looked up): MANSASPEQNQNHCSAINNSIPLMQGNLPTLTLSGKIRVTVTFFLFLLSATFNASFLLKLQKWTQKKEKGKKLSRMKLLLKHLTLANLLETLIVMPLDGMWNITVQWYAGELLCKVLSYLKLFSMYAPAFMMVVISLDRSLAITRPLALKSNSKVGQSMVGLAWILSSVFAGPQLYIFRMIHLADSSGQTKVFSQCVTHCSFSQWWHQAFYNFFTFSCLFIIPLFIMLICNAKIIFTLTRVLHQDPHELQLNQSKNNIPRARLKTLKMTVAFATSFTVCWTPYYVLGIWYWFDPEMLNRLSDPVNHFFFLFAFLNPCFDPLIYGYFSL
Chain of D(2) dopamine receptor (Homo sapiens) (P14416 whole entry, looked up): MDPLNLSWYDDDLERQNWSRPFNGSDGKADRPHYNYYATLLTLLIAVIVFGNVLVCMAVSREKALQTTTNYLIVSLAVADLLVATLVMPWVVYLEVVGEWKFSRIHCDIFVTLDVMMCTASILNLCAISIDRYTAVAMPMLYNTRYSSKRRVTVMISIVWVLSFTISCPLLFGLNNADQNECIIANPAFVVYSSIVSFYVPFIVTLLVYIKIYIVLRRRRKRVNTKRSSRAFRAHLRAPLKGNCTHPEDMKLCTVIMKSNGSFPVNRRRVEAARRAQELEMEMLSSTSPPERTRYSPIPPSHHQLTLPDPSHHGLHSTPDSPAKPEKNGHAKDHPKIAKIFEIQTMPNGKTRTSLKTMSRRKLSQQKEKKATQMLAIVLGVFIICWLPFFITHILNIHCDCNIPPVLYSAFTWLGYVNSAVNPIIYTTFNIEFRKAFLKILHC
Chain of 5-hydroxytryptamine receptor 2A (Homo sapiens) (P28223 whole entry, looked up): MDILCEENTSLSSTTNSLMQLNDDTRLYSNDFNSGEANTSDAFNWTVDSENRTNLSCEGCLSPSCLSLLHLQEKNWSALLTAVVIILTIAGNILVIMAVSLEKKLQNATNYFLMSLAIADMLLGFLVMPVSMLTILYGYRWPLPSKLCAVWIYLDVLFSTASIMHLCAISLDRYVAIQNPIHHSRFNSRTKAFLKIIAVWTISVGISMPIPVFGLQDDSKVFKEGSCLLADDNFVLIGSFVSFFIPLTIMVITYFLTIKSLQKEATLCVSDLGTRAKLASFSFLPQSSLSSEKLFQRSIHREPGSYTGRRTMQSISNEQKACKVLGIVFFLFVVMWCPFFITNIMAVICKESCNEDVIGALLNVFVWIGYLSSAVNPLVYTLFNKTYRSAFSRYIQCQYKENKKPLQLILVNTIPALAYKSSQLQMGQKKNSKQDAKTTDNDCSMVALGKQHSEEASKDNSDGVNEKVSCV
Chain of Beta-2 adrenergic receptor (Homo sapiens) (P07550 whole entry, looked up): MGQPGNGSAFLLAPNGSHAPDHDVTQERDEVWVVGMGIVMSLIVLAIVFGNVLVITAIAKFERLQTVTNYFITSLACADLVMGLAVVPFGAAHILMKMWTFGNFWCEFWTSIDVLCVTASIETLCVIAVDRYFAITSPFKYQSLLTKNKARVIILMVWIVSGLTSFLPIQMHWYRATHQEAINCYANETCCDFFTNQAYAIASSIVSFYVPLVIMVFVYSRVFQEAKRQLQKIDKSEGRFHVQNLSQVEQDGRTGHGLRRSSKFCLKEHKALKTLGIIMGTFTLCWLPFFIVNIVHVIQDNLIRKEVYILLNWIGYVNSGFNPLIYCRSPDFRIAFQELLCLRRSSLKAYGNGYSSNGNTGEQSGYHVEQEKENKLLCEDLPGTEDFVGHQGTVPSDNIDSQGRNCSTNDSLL

With `CCCCCCCCOc1ccc(C(=O)c2ccccc2)c(O)c1`, the Potency result in [1], in experiment [2], in [3], in [4], in experiment [5] and in experiment [6] was “inactive” throughout. The Potency result in [7], in [8], in experiment [9], in experiment [10], in experiment [11] and in experiment [12] was “inactive” throughout. The Potency result in [13], in experiment [14], in experiment [15], in [16] and in [17] was “inactive” in each case.
Take `CN(C)CCC(c1ccccc1)c1ccccn1` (stereo not given): the Potency entry in experiment [1], in [2], in experiment [3], in [4], in [5] and in experiment [6] was “inactive” each time. The Potency result in experiment [18], in experiment [7], in experiment [8], in experiment [9], in [19] and in experiment [11] was “inactive” in each case. In addition, the Potency entry in experiment [12], in experiment [13], in [14], in experiment [15], in experiment [16] and in [17] was “inactive” each time. The Potency entry in experiment [10] is “inactive and 3.26 µM (active)”.
Regarding `CC(C)c1cccc(C(C)C)c1`, the Potency result in experiment [1], in [2], in experiment [3], in experiment [4], in experiment [5] and in [6] was “inactive” each time. For the same compound, the Potency entry in experiment [18], in experiment [7], in experiment [9], in experiment [19], in experiment [10] and in [11] was “inactive” in each case. Moreover, the Potency entry in [12], in experiment [13], in experiment [14], in experiment [15], in experiment [16] and in experiment [17] was “inactive” in each case.
As for `CC(C)(N)CO`, the Potency result in experiment [1], in experiment [2], in experiment [3], in [4], in experiment [5] and in [6] was “inactive” in each case. Also, the Potency result in experiment [18], in [7], in experiment [8], in experiment [9], in experiment [19] and in [10] was “inactive” each time. For the same compound, the Potency entry in [11], in [12], in experiment [13], in experiment [14], in experiment [16] and in [17] was “inactive” each time.
For `CCCCOCCOCCSC#N`, the Potency entry in [1], in experiment [2], in experiment [3], in [4], in experiment [5] and in experiment [6] was “inactive” in each case. Besides, the Potency entry in [18], in [7], in experiment [8], in experiment [9], in experiment [19] and in experiment [10] was “inactive” throughout. In addition, the Potency entry in [11], in [12], in experiment [13], in [14], in experiment [15] and in experiment [16] was “inactive” throughout. In experiment [17], the Potency entry was “inactive”.
As to `F[B-](F)(F)F`, in [1], the Potency entry is “inactive and 31.1 µM (active)”. Further, the Potency result in [2], in experiment [3], in experiment [4], in [5], in experiment [6] and in [18] was “inactive” in each case. Moreover, the Potency entry in [7], in [9], in experiment [10], in [11], in experiment [12] and in experiment [13] was “inactive” in each case. Further, the Potency entry in [14], in [15], in experiment [16] and in experiment [17] was “inactive” in each case.
Take `CC1=CCC2CC1C2(C)C` (stereo not given): the Potency entry in [1], in experiment [2], in experiment [3], in experiment [4], in experiment [5] and in experiment [6] was “inactive” in each case. The Potency entry in experiment [18], in experiment [7], in [9], in [19], in experiment [11] and in [12] was “inactive” throughout. The Potency result in experiment [13], in [14], in [15], in [16] and in experiment [17] was “inactive” each time.
